Unmarked numbers belong to inactive results. Calls of active or inactive are those of the source.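 How the source made its calls: active means mean tau seeding fluorescence area under 1% of vehicle, meaning inhibition above a set limit; inactive means the rest.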
Biological target: Microtubule-associated protein tau (Homo sapiens) (UniProt P10636)
Experiment: inhibitors of seeded tau aggregation, primary screen, biochemical, seed amplification, ThT fluorescence (AID 2061166)
Settings: Recombinant tau seeded by AD brain, ThT fluorescence AUC; at 100 µM; stronger effect = higher value

Microtubule-associated protein tau (Homo sapiens), sequence (P10636 whole entry, looked up): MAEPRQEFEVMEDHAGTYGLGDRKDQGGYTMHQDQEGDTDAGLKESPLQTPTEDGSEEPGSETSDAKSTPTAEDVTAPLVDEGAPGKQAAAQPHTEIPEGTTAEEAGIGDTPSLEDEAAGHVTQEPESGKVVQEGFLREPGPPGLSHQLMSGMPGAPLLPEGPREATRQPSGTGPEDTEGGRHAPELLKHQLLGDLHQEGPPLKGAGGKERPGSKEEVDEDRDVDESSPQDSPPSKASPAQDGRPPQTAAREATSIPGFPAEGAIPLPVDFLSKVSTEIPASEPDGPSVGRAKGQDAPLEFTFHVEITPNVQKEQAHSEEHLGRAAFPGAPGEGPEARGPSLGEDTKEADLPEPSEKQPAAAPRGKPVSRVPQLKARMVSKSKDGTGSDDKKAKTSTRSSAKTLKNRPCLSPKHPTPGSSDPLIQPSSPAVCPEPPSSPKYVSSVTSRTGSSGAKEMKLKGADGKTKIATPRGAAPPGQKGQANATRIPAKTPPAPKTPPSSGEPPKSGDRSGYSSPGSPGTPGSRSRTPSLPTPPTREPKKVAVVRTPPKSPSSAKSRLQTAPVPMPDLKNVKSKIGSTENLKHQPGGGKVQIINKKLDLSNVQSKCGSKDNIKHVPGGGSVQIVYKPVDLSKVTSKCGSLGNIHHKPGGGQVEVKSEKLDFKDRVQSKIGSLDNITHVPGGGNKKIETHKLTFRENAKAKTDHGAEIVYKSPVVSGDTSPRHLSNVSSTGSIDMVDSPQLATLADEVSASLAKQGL

Row | SMILES | inhibition
1 | CCN(CC)CC#CCOC(=O)C(O)(c1ccccc1)C1CCCCC1 (stereo unspecified) | -0.433%
2 | CC1(C)OC2COC3(COS(N)(=O)=O)OC(C)(C)OC3C2O1 (stereo unspecified) | 20.5%
3 | O=C(C=Cc1ccc(O)c(O)c1)OC(Cc1ccc(O)c(O)c1)C(=O)O (stereo unspecified) | 95%
4 | Cc1nc2c([nH]1)CCN(C(=O)c1ccc(NC(=O)c3ccccc3-c3ccccc3)cc1)c1ccccc1-2 | 6.08%
5 | CNS(=O)(=O)CCc1ccc2[nH]cc(C3CCN(C)CC3)c2c1 | -30.8%
6 | C#Cc1cccc(Nc2ncnc3cc4c(cc23)OCCOCCOCCO4)c1 | -14.6%
7 | CCOC(=O)C1=C(C)NC(C)=C(C(=O)OC)C1c1cccc(Cl)c1Cl (stereo unspecified) | 51.7%
8 | C#CCNC1CCc2ccccc21 (stereo unspecified) | -62.3%
9 | CN(C)c1ccc(C=CC=O)cc1 | 37.8%
10 | CC1CCC2(C(=O)O)CCC3(C)C(=CCC4C5(C)CC(O)C(O)C(C)(CO)C5C(O)CC43C)C2C1C (stereo unspecified) | 31%
11 | CCCCCCCCCC(=O)O | 0.189%
12 | O=C(c1cc(O)c(O)c(O)c1)c1ccc(O)c(O)c1O | 97.9%
13 | NC(=O)c1cn(Cc2c(F)cccc2F)nn1 | -11.5%
14 | N=c1ccc2nc3ccc(N)cc3sc-2c1 | 100% (active)
15 | CNC(=O)c1cc(Oc2ccc(NC(=O)Nc3ccc(Cl)c(C(F)(F)F)c3)cc2)ccn1 | -11%
16 | COc1ccc(Cl)cc1C(=O)NCCc1ccc(S(=O)(=O)NC(=O)NC2CCCCC2)cc1 | -30.9%
